PubChem BioAssay (Tox21)
Records with an inconclusive call do not appear. Calls of active or inactive are those of the source. Unless noted, the call rests on the fitted dose curve; in most records, active means well fitted curve in the direction sought with a large enough effect in the repeat runs; inconclusive means weak or mixed curves; inactive means no such curve, though single readings can be large; an effect the other way counts as inactive or inconclusive.

What was measured:
[1] = qHTS assay to identify small molecule agonists of the TGF-beta/Smad signaling pathway (AID 1346859; active means well fitted activation curve with a large enough effect in the signal ratio in the repeat runs, not every such curve was filed as active; the % refers to the signal ratio; further: series mostly up to about 77 µM)
Method in brief: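 HEK 293T cells stably carrying a beta-lactamase reporter driven by the Smad binding element were seeded overnight, exposed to DMSO-dissolved compounds for 5 hr at 37 C, 5% CO2, then loaded with FRET substrate for 2 hr at room temperature.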

[2] = target: Thyrotropin-releasing hormone receptor (Homo sapiens) (UniProt P34981); test: qHTS assay to identify small molecule agonists of the thyrotropin-releasing hormone receptor (TRHR) signaling pathway (AID 1346891; calls by dose curve; further: potency means the concentration at half of the fitted maximal effect; on activation: series mostly up to about 58 µM)
Method in brief: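 TRHR-expressing HEK293 cells were plated 18 h at 37 °C/5% CO2, loaded with calcium dye 2 h at 37 °C, then given compound in DMSO; fluorescence was read kinetically for 3 min at 1 s intervals.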

[3] = Human pregnane X receptor (PXR) small molecule agonists, qHTS cell viability counter screen (AID 1346977); further: nearly all actives have a fitted effect of over 50% in size
Method in brief: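 PXR-Luc HepG2 cells in medium with 5% charcoal-stripped FBS were pre-incubated 5hr, then exposed to compounds for 24hr at 37C. Viability was read in the same wells by CellTiter-Fluor fluorescence, reagent added after 23hr with a 1hr incubation.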

[4] = Caspase-3/7 induction in HepG2 cells by small molecules, qHTS assay (AID 1346978); further: nearly all actives have a fitted effect of over 15% in size
Method in brief: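 Wild-type HepG2 cells, 2,000/well, settled 5 hr at 37 C and 5% CO2, then compound-treated for 17 hr; caspase-3/7 activity read by luminescent Caspase-Glo 3/7 after 30 min at room temperature.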

[5] = Caspase-3/7 induction in CHO-K1 cells by small molecules, qHTS cell viability counter screen (AID 1346979); further: nearly all actives have a fitted effect of over 35% in size
Method in brief: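 Wild-type CHO-K1 cells were seeded at 1,500 per well, rested 5hr at 37 C, then exposed to compounds in DMSO. After 16hr, CellTiter-Fluor reagent was added and fluorescence read 1hr later as the viability measure.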

[6] = Caspase-3/7 induction in CHO-K1 cells by small molecules, qHTS assay (AID 1346980); further: nearly all actives have a fitted effect of over 15% in size
Method in brief: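 Wild-type CHO-K1 cells exposed to compounds for 17hr at 37 C, 5% CO2. Caspase-3/7 activity then measured by Caspase-Glo 3/7 luminescence after 30min at room temperature.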

[7] = Caspase-3/7 induction in HepG2 cells by small molecules, qHTS cell viability counter screen (AID 1346981); further: series mostly up to about 92 µM; nearly all actives have a fitted effect of over 30% in size
Method in brief: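 Wild-type HepG2 cells, 2,000/well, settled 5 hr at 37 C, 5% CO2 before compound addition. Viability read by CellTiter-Fluor fluorescence, reagent added after 16 hr compound exposure, then 1 hr at 37C, in the same wells as the caspase read.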

[8] = target: Nuclear receptor subfamily 1 group I member 2 (Homo sapiens) (UniProt O75469); test: Human pregnane X receptor (PXR) small molecule agonists, qHTS assay (AID 1346982); further: nearly all actives have a fitted effect of over 35% in size; further: potency means the concentration at half of the fitted maximal effect
Method in brief: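 PXR-Luc HepG2 reporter cells (CYP3A4-driven luciferase) in 5% charcoal-stripped FBS medium, plated 5 h before compound addition, then treated 24 h at 37C. Luciferase read by ONE-Glo luminescence after 30 min at room temperature.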

[9] = target: Thyrotropin-releasing hormone receptor (Homo sapiens) (UniProt P34981); test: qHTS assay to identify small molecule antagonists of the thyrotropin-releasing hormone receptor (TRHR) signaling pathway (AID 1346877; active means well fitted inhibition curve with a large enough effect in the repeat runs, not every such curve was filed as active; further: series mostly up to about 51 µM)
Method in brief: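 TRHR-expressing HEK293 cells loaded with calcium dye for 2 h at 37 C; compounds pre-incubated 5 min at room temperature before TRH challenge at 1 nM final. Intracellular calcium fluorescence read kinetically for 3 min; 15 concentrations in triplicate.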

[10] = target: Nuclear receptor subfamily 1 group I member 2 (Rattus norvegicus) (UniProt Q9R1A7); test: Rat pregnane X receptor (rPXR) activation by small molecules, qHTS assay (AID 1346983); conditions: rPXR luciferase reporter cells, One-Glo luminescence, 24 h; max activation: active compounds read high; further: nearly all actives have a fitted effect of over 20% in size; further: potency means the concentration at half of the fitted maximal effect
Method in brief: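 Cell-based rPXR activation assay: rPXR cells, 2,000 per well, rested 5hr at 37 C, then exposed to compounds in DMSO for 24 hr at 37 C. Luciferase activity read by One-Glo luminescence after 30 min at room temperature.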
On the % scale 0 is the no-effect control and ±100 the full control effect.

Nuclear receptor subfamily 1 group I member 2 (Homo sapiens), sequence (O75469 whole entry, looked up): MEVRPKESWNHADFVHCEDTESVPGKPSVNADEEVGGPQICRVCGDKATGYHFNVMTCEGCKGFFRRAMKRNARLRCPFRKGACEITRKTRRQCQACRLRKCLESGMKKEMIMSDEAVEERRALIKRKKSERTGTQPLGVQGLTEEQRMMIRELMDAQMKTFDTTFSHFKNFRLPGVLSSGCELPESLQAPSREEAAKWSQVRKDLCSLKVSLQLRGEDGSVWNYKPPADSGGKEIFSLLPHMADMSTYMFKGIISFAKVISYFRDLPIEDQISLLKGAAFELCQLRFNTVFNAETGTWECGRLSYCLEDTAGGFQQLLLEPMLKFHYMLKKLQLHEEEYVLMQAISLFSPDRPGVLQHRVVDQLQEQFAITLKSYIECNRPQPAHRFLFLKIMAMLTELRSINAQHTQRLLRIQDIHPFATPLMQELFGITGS
Nuclear receptor subfamily 1 group I member 2 (Rattus norvegicus), sequence (Q9R1A7 whole entry, looked up): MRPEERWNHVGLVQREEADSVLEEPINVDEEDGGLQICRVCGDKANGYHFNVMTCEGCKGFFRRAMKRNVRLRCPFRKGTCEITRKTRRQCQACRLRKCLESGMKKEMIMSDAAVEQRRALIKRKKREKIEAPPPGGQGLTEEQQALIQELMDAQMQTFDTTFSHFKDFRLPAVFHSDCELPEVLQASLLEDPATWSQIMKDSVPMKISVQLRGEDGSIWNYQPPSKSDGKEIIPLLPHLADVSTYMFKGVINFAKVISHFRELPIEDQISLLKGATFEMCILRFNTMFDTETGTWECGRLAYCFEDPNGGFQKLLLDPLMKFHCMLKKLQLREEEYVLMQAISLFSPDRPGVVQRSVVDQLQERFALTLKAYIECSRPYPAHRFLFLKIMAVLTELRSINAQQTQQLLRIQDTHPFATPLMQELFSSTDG
Thyrotropin-releasing hormone receptor (Homo sapiens), sequence (P34981 whole entry, looked up): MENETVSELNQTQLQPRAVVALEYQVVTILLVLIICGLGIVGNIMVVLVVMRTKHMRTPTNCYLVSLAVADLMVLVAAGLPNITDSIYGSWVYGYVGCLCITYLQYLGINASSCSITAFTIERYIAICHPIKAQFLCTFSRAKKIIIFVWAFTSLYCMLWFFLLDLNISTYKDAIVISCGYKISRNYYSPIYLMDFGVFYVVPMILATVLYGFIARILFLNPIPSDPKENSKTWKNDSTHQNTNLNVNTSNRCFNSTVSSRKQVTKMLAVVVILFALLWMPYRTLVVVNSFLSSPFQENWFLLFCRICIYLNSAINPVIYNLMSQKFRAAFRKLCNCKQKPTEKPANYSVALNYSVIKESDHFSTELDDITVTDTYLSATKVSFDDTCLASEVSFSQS

C=CC(=O)OCC[N+](C)(C)C
active: Potency [2] 1.56 µM
inactive: outcome [1] | outcome [3] | outcome [4] | Potency [5] | outcome [6] | outcome [7] | Potency [8]

C=CCN(CC=C)CC=C
inactive: outcome [1] | outcome [9] | outcome [3] | outcome [4] | outcome [6] | outcome [7] | Potency [8]

CC(=O)c1ccc(O)c(C(N)=O)c1
inactive: outcome [1] | outcome [9] | outcome [4] | outcome [6] | outcome [7] | Potency [8]

C[n+]1ccccc1/C=N/O
inactive: outcome [1] | outcome [9] | outcome [3] | outcome [4] | outcome [7] | Potency [8] | max activation [10] -0.461%

NC[C@H]1O[C@H](O[C@H]2[C@H](O)[C@@H](O[C@H]3O[C@H](CO)[C@@H](O)[C@H](N)[C@H]3O)[C@H](N)C[C@@H]2N)[C@H](N)[C@@H](O)[C@@H]1O
inactive: activation [1] 3.2% [at 15.8 µM] | activity, negative = inhibition [9] -3.11% [at 10.5 µM] | activity change, negative = cytotoxicity [3] 11% [at 19 µM] | caspase activation [4] -1.91% [at 19 µM] | activity change, negative = cytotoxicity [7] 0.336% [at 19 µM]

C=CCn1cc[n+](C)c1
inactive: outcome [1] | Potency [2] | outcome [3] | outcome [4] | Potency [5] | outcome [6] | outcome [7] | Potency [8]

COC(=O)C(c1ccccc1Cl)N1CCc2sccc2C1 (centres undefined)
inactive: outcome [1] | outcome [9] | outcome [3] | outcome [4] | Potency [5] | outcome [7]

C/C=C/C(=O)CCCC
inactive: outcome [1] | Potency [2] | outcome [3] | outcome [4] | Potency [5] | outcome [6] | outcome [7]

O=C(c1ccccc1)c1cccc(O)c1
inactive: outcome [1] | Potency [2] | outcome [3] | outcome [4] | Potency [5] | outcome [6] | outcome [7]

O=Cc1ccccc1S(=O)(=O)O
inactive: outcome [1] | outcome [3] | outcome [4] | Potency [5] | outcome [6] | outcome [7] | Potency [8]

CCc1ncc(C)[nH]1
inactive: outcome [1] | outcome [3] | outcome [4] | Potency [5] | outcome [6] | outcome [7] | Potency [8]

CC(C)C(C)C
inactive: outcome [1] | outcome [3] | outcome [4] | Potency [5] | outcome [6] | outcome [7] | Potency [8]

CCCCc1ccc(Cl)cc1
inactive: outcome [1] | Potency [2] | outcome [3] | outcome [4] | Potency [5] | Potency [8]

C/C=C(\C)C(=O)OC/C=C(\C)CCC=C(C)C
inactive: outcome [1] | outcome [3] | outcome [4] | Potency [5] | outcome [6] | outcome [7] | Potency [8]

COC(=O)c1ccc(C(=O)O)cc1
inactive: outcome [1] | outcome [3] | outcome [4] | Potency [5] | outcome [6] | outcome [7] | Potency [8]

CCO/C=C1\N=C(c2ccccc2)OC1=O
inactive: outcome [1] | outcome [3] | outcome [4] | Potency [5] | outcome [6] | outcome [7] | Potency [8]

CCCCCCCC(=O)N(C)C
inactive: outcome [1] | Potency [2] | outcome [3] | outcome [4] | Potency [5] | outcome [7]

CCCCCCCCCCCCCCCC/C=C/C1CC(=O)OC1=O (centres undefined)
inactive: outcome [1] | outcome [3] | outcome [4] | Potency [5] | outcome [6] | outcome [7] | Potency [8]

COC(=O)c1ccc(NC(C)=O)cc1OC
inactive: outcome [1] | Potency [2] | outcome [3] | outcome [4] | outcome [6] | outcome [7] | Potency [8]

CC(C)(C)OC=O
inactive: outcome [1] | outcome [3] | outcome [4] | Potency [5] | outcome [6] | outcome [7] | Potency [8]

O=P(O)(O)C(O)(Cc1cccnc1)P(=O)(O)O
inactive: outcome [1] | outcome [3] | outcome [4] | Potency [5] | outcome [6] | outcome [7] | Potency [8] | max activation [10] -2.56%

COc1cnc(NS(=O)(=O)c2ccc(N)cc2)nc1
inactive: outcome [1] | Potency [2] | outcome [3] | outcome [4] | Potency [5] | outcome [6] | outcome [7] | max activation [10] -1.37%

CC/C=C\CCCCCCCCCCOC(C)=O
inactive: outcome [1] | outcome [3] | outcome [4] | Potency [5] | outcome [7]

COc1ccc2cc(CCC(C)=O)ccc2c1
active: Potency [8] 10.6 µM | Potency [10] 8.91 µM
inactive: outcome [1] | outcome [3] | outcome [4] | Potency [5] | outcome [6] | outcome [7]

CC(C)(C)NCC(O)COc1cccc2c1CCC(=O)N2 (centres undefined)
inactive: outcome [1] | Potency [2] | outcome [3] | outcome [4] | Potency [5] | outcome [7] | max activation [10] -2.26%

CCCCCCCCOCCC#N
inactive: outcome [1] | Potency [2] | outcome [3] | outcome [4] | Potency [5] | outcome [7] | Potency [8]
